Screening data: PubChem, The Scripps Research Institute Molecular Screening Center
Rin1-Abl PPI inh – human Rin1-Abl interaction inhibition; P00519+Q13671; TR-FRET Rin1/Abl binding, biochemical; inhibition, % at 7.35 µM; 0.4% of 360,000 active; in the data active = inhibition above about 5%, passing the limit was not always enough
TCR CD3 inh – inhibitors of human TCR-CD3 interaction; 0.37% of 360,000 active; TAMRA-labeled TCR probe fluorescence, biochemical; inhibition, % at 9.4 µM; AID 651800;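 also: recombinant mutant TCR 2C K166C tagged with TAMRA read by polarization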
MBD2 inh – MBD2-methylated oligo binding inhibition. Q9UBB5. TR-FRET, MBD2 binding to methylated oligonucleotide. inhibition, % at 4.4 µM. 0.31% of 370,000 active; in the data active = inhibition above about 13%
Target sequence (Q9UBB5 whole entry, looked up): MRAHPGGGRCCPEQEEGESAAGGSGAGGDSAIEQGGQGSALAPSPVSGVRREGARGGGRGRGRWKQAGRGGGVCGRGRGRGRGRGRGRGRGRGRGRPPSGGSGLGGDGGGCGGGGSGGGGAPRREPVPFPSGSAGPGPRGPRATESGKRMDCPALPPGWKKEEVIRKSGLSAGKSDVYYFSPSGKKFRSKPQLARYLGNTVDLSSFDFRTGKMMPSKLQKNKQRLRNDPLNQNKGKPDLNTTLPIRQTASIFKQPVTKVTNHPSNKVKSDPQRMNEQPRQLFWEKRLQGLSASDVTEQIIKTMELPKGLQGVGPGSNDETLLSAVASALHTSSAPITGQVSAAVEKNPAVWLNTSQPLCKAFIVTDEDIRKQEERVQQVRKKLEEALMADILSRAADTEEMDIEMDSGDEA
UHRF1 MBD2 ctr – human UHRF1 methylated DNA binding inhibitors | Q96T88 | UHRF1 binding to methylated oligo, TR-FRET | inhibition, % at 4.4 µM | 0.75% of 370,000 active | AID 687016; in the data active = inhibition above about 21%;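 also: UHRF1 SRA domain binding a hemimethylated CpG hairpin DNA probe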
LEDGF integ inh – blocks HIV-1 LEDGF/p75-dependent DNA integration; TR-FRET IN-LEDGF/p75 DNA integration, Eu/Cy5; inhibition, % at 3.7 µM; 0.64% of 370,000 active;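 active = inhibition above the screen-wide mean plus 3 SD, cut at about 13% in these data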;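 also: signal is the Cy5 over europium emission ratio at 671 and 618 nm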
BSA TAMRA ctr – counter-screen for TCR-CD3 interaction inhibitors: BSA probe | shares compounds with TCR CD3 inh | TAMRA-labeled BSA probe fluorescence counterscreen | inhibition, % at 9.4 µM | 10% of 1,200 active | AID 652035; in the data active = inhibition above about 23%
TCR-CD3 conf – confirmation of human TCR-CD3 interaction inhibitors; AID 652036; inhibition, % at 9.4 µM; 48% of 1,200 active; TAMRA-labeled TCR probe fluorescence binding assay; shares compounds with TCR CD3 inh
Of the large screens only hits and unclear results are named; the others gave an inactive call (follow-up assays come after a bar, where shown). Most compounds without a hit are left out; they make up all but 2% or so of the library. Rule as the data show it, unless noted: active = inhibition above about 19%; inactive = the rest.

CS(=O)(=O)N(Cc1ccc(C(=O)NN=C2CCCCCC2)cc1)c1ccccc1	TCR CD3 inh 32.6 | BSA TAMRA ctr inactive | TCR-CD3 conf inactive
Cc1ccc(C(=O)OCC(=O)Nc2ccc(C(N)=O)cc2)s1	TCR CD3 inh active | BSA TAMRA ctr inactive | TCR-CD3 conf inactive
Cc1ccc2nc(C)cc(SCC(=O)N/N=C/c3ccco3)c2c1	TCR CD3 inh 19.1 | BSA TAMRA ctr inactive | TCR-CD3 conf inactive
CCCCCOc1ccc(C(=O)OCC(=O)Nc2cc(C)on2)cc1	none
O=C(Nc1ccc(S(=O)(=O)Nc2nccs2)cc1)c1nn(-c2ccccc2)ccc1=O	TCR CD3 inh 19.9 | BSA TAMRA ctr inactive | TCR-CD3 conf 21.6
CCOc1ccc(CCNC(=O)COC(=O)c2nc(Cl)ccc2Cl)cc1OCC	none
O=C(Nc1ccc(Cl)cc1)NC1CCCCC1Cc1ccco1 (stereo not drawn)	none
COc1ccc(-c2ccccc2)cc1NC(=O)C1(C)CCN1C(=O)C(C)C (stereo not drawn)	none
CCOC(=O)c1c(C)nc2sc(C(=O)Nc3ccc(OC)cc3)c(N)c2c1-c1ccc(OC)cc1	none
NCCCC[C@H]1CN=C(N)N1CCC12CC3CC(CC(C3)C1)C2	none
CCCCNC(=O)C[C@@H]1C(=O)N(CCc2ccc(Cl)cc2)/C2=C/CCCCC[C@@]21C(=O)OCC	none (no result: Rin1-Abl PPI inh, TCR CD3 inh)
C[C@@H]1CN([C@H](C)CO)C(=O)c2cc(NC(=O)Nc3ccc(C(F)(F)F)cc3)ccc2O[C@H]1CN(C)S(=O)(=O)c1ccc(Cl)cc1	TCR CD3 inh 54.3 | BSA TAMRA ctr 24.5 | TCR-CD3 conf 52.3
Cc1nnc(NC(=O)CC(C)c2ccccc2)s1 (stereo not drawn)	none
COc1ccc(-c2ccc(C(=O)Nc3cccc(F)c3)c3occc23)c(C)c1	none
Nc1c(N(Cc2ccccc2)C(=O)COc2ccc(F)cc2Cl)c(=O)[nH]c(=O)n1Cc1ccccc1	TCR CD3 inh 21.2 | BSA TAMRA ctr inactive | TCR-CD3 conf 20.9
Cn1cc(Br)c(C(=O)NNC(=O)Nc2ccccc2C(F)(F)F)n1	none
COCCCNCCCCOc1ccc(OCc2ccccc2)cc1	none
Cc1ccc(C(=O)CSc2nnc3ccccn23)c(C)c1	none
O=[N+]([O-])c1ccc(O)c(C=Nc2cccc3ccccc23)c1	none
O=C(Nc1nc(-c2ccccc2)cs1)c1ccc(=O)[nH]c1	none
O=C(OCC(=O)N1CCc2ccccc21)c1c2c(nc3ccccc13)CCCC2	TCR CD3 inh 43.9 | BSA TAMRA ctr inactive | TCR-CD3 conf inactive
CCOC(=O)c1cnc(-n2[nH]c(C)c(Cc3ccccc3)c2=O)[nH]c1=O	TCR CD3 inh 22.9 | BSA TAMRA ctr inactive | TCR-CD3 conf 25.3
COc1ccc2nc(C)cc(SCC(=O)N/N=C/c3ccc(O)c(O)c3)c2c1	TCR CD3 inh 40.1 | BSA TAMRA ctr inactive | TCR-CD3 conf 70.6
O=C(CCCCCN1C(=O)C2C3C=CC(C3)C2C1=O)Nc1ccc(Cl)cc1 (stereo not drawn)	none (no result: Rin1-Abl PPI inh, TCR CD3 inh)
COc1ccccc1CNC(=O)C(=O)NCC1CCCN1S(=O)(=O)c1cccs1 (stereo not drawn)	none
O=c1c2ccccc2nc(COc2ccccc2)n1/N=C/c1cc([N+](=O)[O-])ccc1O	TCR CD3 inh 22.9 | BSA TAMRA ctr inactive | TCR-CD3 conf 43.5
CC(=O)Nc1ccc(NC(=O)CC(c2ccccc2)c2ccccc2)cc1	TCR CD3 inh 113.9 | BSA TAMRA ctr 23.0 | TCR-CD3 conf inactive
C[C@H](CO)N1C[C@H](C)[C@@H](CN(C)S(=O)(=O)c2ccc(F)cc2)Oc2ccc(NC(=O)Nc3ccc(C(F)(F)F)cc3)cc2C1=O	TCR CD3 inh 22.3 | BSA TAMRA ctr inactive | TCR-CD3 conf 41.8
CCOC(=O)c1cnc(Cc2ccccc2)[nH]c1=O	TCR CD3 inh 33.4 | BSA TAMRA ctr inactive | TCR-CD3 conf inactive
COc1ccc(-c2ccc(-c3nc4ccc(C)cn4c3NC3CCCCC3)cc2OC)cc1	none
CCOC(=O)c1c(C)nc2sc(C(=O)Nc3ccc(C(C)=O)cc3)c(N)c2c1-c1ccc(OC)cc1	TCR CD3 inh 24.5 | BSA TAMRA ctr inactive | TCR-CD3 conf inactive
CCCCn1c(N)c(N(CCOC)C(=O)c2cc(-c3ccco3)nc3ccccc23)c(=O)[nH]c1=O	TCR CD3 inh 21.8 | BSA TAMRA ctr inactive | TCR-CD3 conf inactive
CCOc1ccccc1OCCn1ncc2ccc(OC)c(OC)c2c1=O	none
O=C(CCN1C(=O)/C(=C/c2ccc(Cl)cc2)SC1=S)NCCCn1ccnc1	TCR CD3 inh 23.0 | BSA TAMRA ctr inactive | TCR-CD3 conf 19.8
CCCn1c(=O)c(C(=O)Nc2ncccc2O)c(O)c2ccccc21	TCR CD3 inh 21.8 | BSA TAMRA ctr inactive | TCR-CD3 conf 21.4
N/C(=N\OC(=O)CC1CCCCC1)c1ccc(Cl)cc1	none
CC1SC(=NC(=O)C(C)N2C(=O)c3ccccc3C2=O)NC1=O (stereo not drawn)	TCR CD3 inh 103.8 | BSA TAMRA ctr inactive | TCR-CD3 conf inactive
Oc1ccc(Br)cc1/C=N/n1c(COc2ccccc2)n[nH]c1=S	TCR CD3 inh 20.4 | BSA TAMRA ctr inactive | TCR-CD3 conf inactive
Cn1c(=O)n(C)c2cc(/C=N/N=C3/NC(=O)C(CC(=O)O)S3)ccc21 (stereo not drawn)	TCR CD3 inh 41.4 | BSA TAMRA ctr inactive | TCR-CD3 conf 21.5
c1ccc(C2OC3c4cccc5cccc(c45)C3N2c2ccccc2)cc1 (stereo not drawn)	TCR CD3 inh 25.5 | BSA TAMRA ctr inactive | TCR-CD3 conf inactive
OC(c1ccc(F)cc1)c1nc(-c2ccncc2)cs1 (stereo not drawn)	TCR CD3 inh 46.5 | BSA TAMRA ctr inactive | TCR-CD3 conf inactive
COc1cc(N(C(C)=O)c2ccc(O)cc2)c2ncccc2c1	none
COc1ccc(C)cc1NCc1cc(=O)oc2cc(-c3ccccc3)c(O)cc12	none
Cc1nc(Cl)c2c(n1)NC1=C(O2)C(=O)CCC1	TCR CD3 inh 37.1 | BSA TAMRA ctr 29.2 | TCR-CD3 conf 29.6
O=C(N/N=C/c1c(O)ccc2ccccc12)c1ccc(CO)nc1	TCR CD3 inh 33.9 | BSA TAMRA ctr inactive | TCR-CD3 conf 25.0
NC(=O)[C@@H]1CC2(CC(c3cccc(NC(=O)CC(c4ccccc4)c4ccccc4)c3)=NO2)CN1C(=O)COc1ccc(Cl)cc1 (stereo partly drawn)	TCR CD3 inh 31.9 | BSA TAMRA ctr inactive | TCR-CD3 conf 30.9
CC(C)N1CCN(C(=O)c2ccc(OC3CCN(CCc4ccccc4)CC3)cc2)CC1	none
CC(=O)c1cc2c(cc1F)C(C)(C)CCC2(C)C	none
CS(=O)(=O)Nc1ccccc1-c1cccc2nccn12	none
CNC(=S)NNC(=O)c1cccn(Cc2ccc(Cl)c(Cl)c2)c1=O	TCR CD3 inh 22.0 | BSA TAMRA ctr inactive | TCR-CD3 conf 26.8
NC(=O)c1ccc(NC(=O)COC(=O)c2c3c(nc4ccccc24)/C(=C\c2cccs2)CCC3)cc1	TCR CD3 inh 19.7 | BSA TAMRA ctr inactive | TCR-CD3 conf inactive
